p53 PUMA act: restores mutant p53 pathway signaling in SW480 cells; SW480 PUMA-promoter luciferase, p53 mutant reactivation; activation, % at 9.98 µM; actives 1.5% (n = 28,000); in the data active = activation above about 52%
ID4 binder: binds human ID4 protein on microarray. P47928. small molecule microarray, Flag-ID4 binding, fluorescence F/B. calls only. actives 1.2% (n = 31,000). AID 624137; call rule not given here;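 note: a binder raises fluorescence above local background on the spot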
Target sequence (P47928 whole entry, looked up): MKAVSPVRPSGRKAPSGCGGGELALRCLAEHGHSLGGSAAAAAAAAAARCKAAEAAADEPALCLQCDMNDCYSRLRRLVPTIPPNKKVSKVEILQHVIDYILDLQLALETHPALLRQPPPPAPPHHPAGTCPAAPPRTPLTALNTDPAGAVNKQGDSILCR
A number is an active result; 0 = inactive; ? = inconclusive; - = no result given; + = active, no number. Compounds with a hit are over-represented: about 2.2% of the library has one in this group of screens.

SMILES	p53 PUMA act	ID4 binder
Cc1ccc([N+](=O)[O-])c(OCCSc2ncccn2)c1	?	0
COC(=O)COc1cccc(NC(=O)c2cccs2)c1	0	0
NCCNc1ccc([N+](=O)[O-])c(Sc2nc3ccccc3[nH]2)c1	0	0
CC(=O)c1c(O)cc(O[C@@H]2O[C@H](CO)[C@@H](O)[C@H](O)[C@H]2O)cc1O	0	-
COC(=O)CCCCCCC(=O)Nc1ccc(C=O)cc1	-	0
Cc1ccc(NC(=O)c2ccc(OC(=O)CCN3C(=O)c4ccccc4C3=O)cc2)cc1	102.1	0
COc1ccc(C(C)=O)c(O)c1	0	0
COc1ccc(S(=O)(=O)Nc2ccc3c(c2)C(=O)N([C@@H](C)CO)C[C@H](C)[C@@H](CN(C)C(=O)c2ccccc2)OCCCC[C@@H](C)O3)cc1	0	-
COc1ccc(C(=O)CSc2n[nH]c(-c3ccc(C)cc3)n2)cc1	0	+
COc1ccc(OCCCSc2ncccn2)cc1	126.3	0
CCN(CC(=O)Nc1cccc([N+](=O)[O-])c1)S(=O)(=O)c1ccc(Br)cc1	0	0
Cc1ccc(-c2cc(-c3c(C)nn(C)c(=O)c3N)[nH]n2)cc1	86.1	0
C[C@H](CO)N1C[C@H](C)[C@@H](CN(C)C(=O)NC2CCCCC2)Oc2ccc(NC(=O)Nc3ccc(C(F)(F)F)cc3)cc2C1=O	0	0
C[C@H]1CN([C@@H](C)CO)S(=O)(=O)c2ccc(-c3ccccc3F)cc2O[C@H]1CN(C)S(C)(=O)=O	-	0
Cc1cccc(C)c1OCC(=O)Nc1ccc([N+](=O)[O-])cc1O	0	0
O=C(NCc1nc2ccccc2[nH]1)c1ccccc1	94.4	0
C[C@H](CO)N1C[C@H](C)[C@H](CN(C)S(C)(=O)=O)OCc2ccccc2-c2ccccc2C1=O	0	0
C[C@@H]1CN([C@@H](C)CO)C(=O)Cc2cc(NC(=O)C3CC3)ccc2O[C@H]1CN(C)C(=O)Nc1cccc2ccccc12	0	0
C[C@H]1CN([C@@H](C)CO)S(=O)(=O)c2ccc(-c3ccc(C#N)cc3)cc2O[C@H]1CN(C)C(=O)Nc1cc(F)ccc1F	0	+
O=C(CCSc1ccc([N+](=O)[O-])cc1)Nc1cccc2cccnc12	0	0
CC(=O)N[C@H]1CC[C@H](CCNC(=O)C2CCC2)O[C@H]1CO	-	0
CC(=O)CC(c1ccc([N+](=O)[O-])cc1)c1c(O)c2ccccc2oc1=O (stereo not given)	0	0
C[C@@H]1CN([C@@H](C)CO)S(=O)(=O)c2ccc(C#CC(C)(C)O)cc2O[C@@H]1CN(C)Cc1ccc(F)cc1	0	0
Clc1ccc2nc(-c3cccnc3)c(Nc3ccccc3)n2c1	0	0
C/C(=C\CC[C@@H](C)[C@H]1CC[C@@]2(C)C3CC[C@H]4C(C)(C)[C@@H](OC5OC(CO)C(OC6OC(CO)C(O)C(O)C6O)C(O)C5O)CC[C@@]45C[C@@]35CC(O)[C@]12C)C(=O)O (stereo not given in full)	0	0
SMILES	p53 PUMA act	ID4 binder
COc1ccc(NC(=O)Nc2ccc3c(c2)CC(=O)N([C@H](C)CO)C[C@@H](C)[C@@H](CN(C)C)O3)cc1	0	0
O=C(NC(=S)Nc1ccc(S(=O)(=O)Nc2nccs2)cc1)c1ccc(Br)o1	0	0
O=C(CCCN1C(=O)c2cccc3cccc(c23)C1=O)N1CCN(c2ncccn2)CC1	0	0
C[C@H](CO)N1C[C@H](C)[C@@H](CN(C)C(=O)Nc2cc(F)ccc2F)Oc2cc(C#CC3CCCC3)ccc2S1(=O)=O	-	0
Cc1ccc2c(C)c(C(=O)Nc3sc4c(c3C(=O)NCC3CCCO3)CCCC4)oc2c1 (stereo not given)	0	0
COc1ccc(N2C(=O)CC(SCC(=O)Nc3ccc(C)c(C)c3)C2=O)cc1 (stereo not given)	0	0
COc1ccc(-c2cn(CCNC(=O)[C@H](Cc3ccccc3)NS(=O)(=O)c3ccc(C)cc3)nn2)cc1OC	-	+
CC(C)(O)[C@@H]1Cc2cc3ccc(=O)oc3cc2O1	54	0
COCC(=O)N(C)C[C@H]1Oc2cc(C#CC3CC3)ccc2S(=O)(=O)N([C@@H](C)CO)C[C@@H]1C	0	-
COC(=O)c1c(NC(=S)NC(=O)CN2C(=O)c3ccccc3C2=O)sc2c1CCCC2	0	0
CN(Cc1ccccc1)CC1CC(c2ccccc2)OC(c2ccc(NC(=O)CCCCCCC(=O)O)cc2)O1 (stereo not given)	-	+
Cc1cc(C)nc(SC(C)C(=O)Nc2cccc(Cl)c2)n1 (stereo not given)	0	0
O=C(NC(=S)NCc1cccnc1)c1ccc(-c2cccc(Cl)c2Cl)o1	60.9	0
CCc1cccc(OCC(=O)Nc2cc([N+](=O)[O-])ccc2O)c1	74.4	0
O=C(O)[C@@H]1[C@H]2C[C@H]3c4[nH]c5ccccc5c4CCN3C[C@@H]2CC[C@@H]1O	0	0
O=C(Nc1ccc(F)cc1)C1CC(=O)n2cnnc2N1 (stereo not given)	0	+
Cc1sc2nc(SCC(=O)NCC3CCCO3)n(-c3ccccc3)c(=O)c2c1C (stereo not given)	0	0
CCCNC(=O)N[C@H]1CC[C@@H](CC(=O)NC2CCC2)O[C@@H]1CO	-	0
CCCn1nnc(NC(=O)C(C)Oc2ccc(Cl)cc2Cl)n1 (stereo not given)	0	0
Cc1cccc(OCC(=O)Nc2cccc(-c3nc4cc(C)ccc4o3)c2)c1	86.1	0
C[C@H]1CN([C@@H](C)CO)C(=O)c2cc(-c3ccc(C#N)cc3)cnc2O[C@H]1CN(C)C(=O)CC1CC1	-	0
C[C@H]1CN([C@@H](C)CO)S(=O)(=O)c2ccc(-c3cccc(C(=O)N(C)C)c3)cc2O[C@@H]1CN(C)Cc1ccc2c(c1)OCO2	0	+
N#C[C@H]1[C@@H](c2ccc(C3=CCCC3)cc2)[C@@H](CO)N1C(=O)NC1CCCC1	-	0
CCC(C(=O)Nc1ccccc1C(=O)N1CCOCC1)N1C(=O)c2ccccc2C1=O (stereo not given)	0	0
C[C@@H]1CN([C@@H](C)CO)C(=O)Cc2cc(N(C)C)ccc2O[C@@H]1CN(C)Cc1ccc(C(=O)O)cc1	0	0
SMILES	p53 PUMA act	ID4 binder
COC(=O)c1sccc1-c1ccc(-c2ccn(C(=O)c3ccc(Cl)cc3)n2)o1	97	0
O=C(CSc1nc2ccccc2[nH]1)Nc1ccc(Br)cc1F	0	0
O=C(c1cc2cc(Br)ccc2oc1=O)N1CCN(CCN2C(=O)c3cccc4cccc(c34)C2=O)CC1	65.4	0
O=S(=O)(N[C@@H]1CCCN(Cc2cccc(OCCO)c2)C1)c1cccc(F)c1	-	+
O=C(CSc1n[nH]c(-c2ccco2)n1)N1c2ccccc2Sc2ccccc21	0	0
C[C@H](CO)N1C[C@H](C)[C@H](CN(C)Cc2cccc(C(=O)O)c2)Oc2cc(C3=CCCC3)ccc2S1(=O)=O	0	0
CNC[C@H]1Oc2c(NS(=O)(=O)c3ccc(Cl)cc3)cccc2C(=O)N([C@@H](C)CO)C[C@H]1C	0	0
CCN(CC(=O)Nc1ccc(C)c(Cl)c1)S(=O)(=O)c1ccc(Cl)cc1	0	0
C[C@@H]1CN([C@@H](C)CO)C(=O)Cc2cc(NC(=O)CCCN(C)C)ccc2O[C@H]1CN(C)C(=O)Nc1ccc(F)cc1	0	+
COc1ccc(S(=O)(=O)NC2CCN(Cc3ccc(OCCO)cc3)CC2)cc1	-	0
Cc1ccc(S(=O)(=O)N[C@@H](Cc2ccccc2)C(=O)CCl)cc1	0	-
CC(=O)N1N=C(N)SC12CCCC2	0	0
C[C@@H]1CN([C@@H](C)CO)S(=O)(=O)c2ccc(C3=CCCC3)cc2O[C@@H]1CN(C)Cc1cccc(C(=O)O)c1	0	+
O=C(COc1ccc2ccccc2c1)Nc1ccccc1C(=O)Nc1ccc(F)cc1	0	0
O=C(COc1ccc([N+](=O)[O-])cc1)Nc1cccc2cccnc12	64.1	0
CCOc1cccc2cc(C(=O)NCc3cccnc3)c(=O)oc12	0	0
CN1CCN(C(=O)C[C@H]2CC[C@@H](NC(=O)Nc3ccccc3F)[C@H](CO)O2)CC1	-	0
COc1cccc(NC(=O)N[C@H]2C=C[C@@H](CC(=O)NCc3ccncn3)O[C@H]2CO)c1	-	0

Compound activity deposited in PubChem by Broad Institute.
